Screens: PubChem BioAssay, University of Kansas High Throughput Screening Laboratory
Compounds with a hit are over-represented: about 3.6% of the library has one in this group of screens.
Pf apPOL inh – Pf-apPOL inhibitors, biochemical, fluorescence. Plasmodium falciparum apicoplast DNA polymerase (apPOL). inhibition, % at 10 µM. Recombinant Pf-apPOL, molecular beacon fluorescence, 1.5 h. 210,000 tested, 0.25% active. AID 1794808, 2022
mHTT CaM bind – mutant huntingtin-calmodulin interaction inhibitors – biochemical, AlphaScreen, primary screen; inhibition, % at 15 µM; 190,000 tested, 3.6% active; P42858; AlphaScreen His-mHTT/GST-CaM binding, luminescence;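 further: 0% = both proteins with DMSO and 100% = one protein alone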
Starred values were filed as active, the others as inactive; i = inactive; / = no result given; + = active, no number. No stated cut-off is given here; in the data, active means inhibition above about 50%; inactive means the rest.

SMILES	Pf apPOL inh	mHTT CaM bind
COC(=O)C1=C(C(=O)OC)[C@]2([C@@H]3C/C=C\CN[C@@H](Cc4ccccc4)C(=O)N3Cc3ccccc3)C=C[C@H]1O2	-3.4	24.7
Cc1ccc(NS(=O)(=O)c2cccc([N+](=O)[O-])c2)cc1C	-0.8	10.4
COc1ccc(N2CCC(CNS(=O)(=O)c3cccc(Cl)c3)C2)cc1 (centres undefined)	2.4	84.2*
CC(=O)Nc1ccc(OCC(O)Cn2c3ccccc3c3ccccc32)cc1 (centres undefined)	-1.8	26.0
COc1cc(OC)c(C=Nc2ccc(O)cc2)cc1Br	2.9	64.0*
CN1CCN(C(=O)c2ccc(SCc3cccnc3)c([N+](=O)[O-])c2)CC1	-3.2	6.0
CCCC1(CO)CCCN1C(=O)c1ccc2cc[nH]c2c1 (centres undefined)	24.6	55.4*
COc1ccc(-c2csc(Nc3ccccn3)n2)cc1OC	-4.6	49.7
Cc1nc2cc(N3CC(C(=O)Nc4cccc(C(C)C)c4)CC3=O)ccc2o1 (centres undefined)	-4.0	-3.8
Cc1nc([N+](=O)[O-])cn1CC(=O)c1ccc(-c2cccnc2)s1	-0.7	/
CCCCN1CCCC1C(=O)NCc1ccc(OC)c(OC)c1 (centres undefined)	0.3	0.0
O=C(C1CC1)N1CCc2sc(S(=O)(=O)Nc3ccccc3Br)cc2C1	2.7	14.7
COc1ccc(N=C2NC(=O)/C(=C\c3ccc(OC)c(OC)c3)S2)cc1	-8.3	1.0
CC1=NN(c2ccccc2)C(=O)/C1=C/c1ccc(O)c(Br)c1	6.3	52.0*
O=C(Nc1nc(-c2ccccn2)cs1)c1sc2ccccc2c1Cl	-1.8	100.0*
O=C(Cn1cnc([N+](=O)[O-])n1)Nc1cc(Oc2cccc(Cl)c2)cc([N+](=O)[O-])c1	3.0	62.0*
CCOc1ccccc1NC(=O)c1c(NCc2cccnc2)sc2c1CCC(C)C2 (centres undefined)	-17.7	25.0
COc1ccccc1N1CCN(CC(O)COc2ccc(Cl)cc2C)CC1 (centres undefined)	21.0	74.7*
COc1ccc(Cl)cc1NC(=O)CN1CCc2ccccc2C1C(=O)N1CCCCC1 (centres undefined)	-4.0	64.2*
CCCn1cc(C(=O)NCc2ccc(N3CCOCC3)cc2)c2cccnc21	3.9	9.6
CC(C)(C)c1cc(CSCc2cc(C(C)(C)C)cc(C(C)(C)C)c2)cc(C(C)(C)C)c1	/	-8.6
O=C(c1ccsc1)N1CCc2c(c(CO)nn2Cc2ccccc2)C1	-9.2	-1.3
COc1cccc(N2CCN(c3nc(C(=O)N(C)C)cs3)CC2)c1	-5.0	16.6
CC1=NN(c2ccccc2)C(=O)/C1=C/N1CCCCC1	-1.5	2.0
Cc1ccc(C(=O)Nc2ccc(S(C)(=O)=O)cc2)cc1S(=O)(=O)N1CCOCC1	-2.0	23.4
SMILES	Pf apPOL inh	mHTT CaM bind
O=C1CN(S(=O)(=O)c2ccc(Br)cc2)c2ccccc2N1	-155.0	-5.2
O=C(c1ccc(F)cc1F)N1CCc2nc(-c3ccccc3)ncc2C1	-2.5	-3.3
Cc1ccc(C2Oc3ccccc3C3=C2C(c2cccs2)n2ncnc2N3)cc1 (centres undefined)	-3.9	38.0
CC(C)(C)N(CCO)C(=O)C(=O)N(CCO)C(C)(C)C	/	-4.2
O=C(CN1CCN(C(=O)c2ccco2)CC1)Nc1c2c(nc3c1CCC3)CCCC2	-2.8	2.0
CCCN1CCc2nc(N3CCN(c4ccccc4F)CC3)ncc2C1	-3.5	14.7
C=CCc1ccccc1OCC(O)CN1CCN(C)CC1 (centres undefined)	-1.1	-4.3
O=C(CN1CCC(c2nnc(-c3ccco3)s2)CC1)c1ccc(Cl)cc1	4.2	71.5*
CC1Oc2ccccc2C=C1C=C1SC(=S)N(CCC(=O)O)C1=O (centres undefined)	-6.7	53.3*
c1cncc(-c2noc(C3CCCCN3Cc3ccco3)n2)c1 (centres undefined)	2.5	4.1
COc1ccc(OC)c(C2Nc3ccc4ncccc4c3C3=C2C(=O)CC(c2ccccc2)C3)c1 (centres undefined)	-3.1	13.0
CC(C)C(=O)N1CCc2ccc(NS(=O)(=O)Cc3ccc(Cl)cc3)cc2C1	93.7*	-1.4
CC(=O)N(CCC1(Cc2ccccc2)CCOC(C)(C)C1)Cc1ccccc1 (centres undefined)	-0.6	55.8*
COc1cccc(/C=C2/SC(=Nc3ccccc3Cl)NC2=O)c1	-55.0	52.0*
COc1ccc(-c2ccc(CN3C(CC(C)C)C(=O)N(Cc4cn(CC5CCCCC5)nn4)CCS3(=O)=O)cc2)cc1OC (centres undefined)	0.1	14.6
O=C(Nc1cc(Cl)ccc1Cl)c1cccc(S(=O)(=O)N2CCCCC2)c1	-8.6	-11.2
Cc1ccc(C(=O)N2CCC(C(=O)N3CCN(c4ccccc4F)CC3)CC2)cc1	57.4*	6.1
OCCCn1c(-c2ccccc2)csc1=Nc1cccc(Cl)c1	-4.8	92.0*
Cc1cccc(CN2CCc3nc(N4CCN(c5ncccn5)CC4)ncc3C2)c1	0.8	100.1*
O=C(Cn1cnc2c(-c3ccc(Cl)cc3)csc2c1=O)Nc1cccc(F)c1	-0.5	-2.9
Cc1n[nH]c(=S)n(N=Cc2ccc(Cl)cc2)c1=O	1.7	/
COc1ccc(-c2oc3c(c2C#CC(C)(C)O)C(OCCO)CC3)cc1 (centres undefined)	-9.4	0.8
O=C(c1cc(-c2ccco2)n(C2CCS(=O)(=O)C2)n1)N1CCN(c2ccccn2)CC1 (centres undefined)	-4.7	-3.1
Cc1ccc(O)c(NC(=O)CSc2n[nH]c(C)c2[N+](=O)[O-])c1	11.1	13.0
Cc1sc2ncnc(Nc3ccncc3)c2c1C	-31.6	3.3
SMILES	Pf apPOL inh	mHTT CaM bind
O=[N+]([O-])c1ccc(N2N=C(c3ccccc3)CC2c2ccccc2O)cc1 (centres undefined)	2.1	99.0*
COc1cc(/C=C2\SC(=N)N(c3ccc(F)cc3)C2=O)ccc1O	4.4	9.0
COc1cc(-c2nc3ccccn3c2N=Cc2cn[nH]c2-c2ccccc2)ccc1O	-9.2	34.0
COc1cccc(COC2CCCN(C(=O)c3cccs3)C2)c1 (centres undefined)	-3.2	-3.9
COc1cc(/C=C2\C(=O)ON=C2C)cc(Cl)c1OCc1ccccc1	-0.9	91.0*
Cc1ccc(C(=O)Nc2ccc3c(N4CCOCC4)ncnc3c2)cc1	-4.8	6.2
COc1ccc(C2C3=C(Nc4ncnn42)c2ccccc2OC3c2cccc(OC)c2)cc1 (centres undefined)	-5.1	56.0*
CN(CC(=O)N1N=C(c2ccccc2Cl)CC1c1ccc(F)cc1)C(=O)C1CC1 (centres undefined)	0.2	4.9
Cc1ccc(-c2ncc(C(=O)Nc3ccccc3Cl)c(-c3ccncc3)n2)cc1	55.7*	11.1
COc1ccc(NC(=O)N2CCCC3(C2)Nc2ccccc2NC3=NC(C)(C)C)c(C)c1 (centres undefined)	-6.9	24.9
O=C1/C(=C/c2ccc([N+](=O)[O-])cc2)C=C(c2ccccc2)N1c1ccc(F)cc1	0.1	18.0
CN(C)c1ccc(NC(=O)c2ccc(Br)cc2)cc1	6.9	6.7
CCOc1ccc(S(=O)(=O)N=C2C=C(Nc3cccc(C)c3)C(=O)c3ccccc32)cc1	1.9	82.0*
CC1(C)Nc2sc3c(c2-c2nnnn21)CCCC3	/	55.6*
Cc1ccc(-c2cc(C(=O)N3CCN(c4ccccn4)CC3)c(C)[nH]2)cc1C	-8.0	97.8*
O=C(CCCl)Nc1c(-c2ccc(F)c(F)c2)nc2ccccn12	3.0	1.3
Cc1ccc(CNC(=O)c2c(C)sc3c(=O)n(C4CCCC4)cnc23)cc1	-11.4	-1.6
